The results in this text go back to PMC4336329 (PLoS ONE, 2015).

About 14,000 (4.5%) of roughly 310,000 compounds showed an effect of 50% or more. The effect is printed as a negative number. The sample as a whole holds a higher share of strong results than the screen did.
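Also: peak tail current of the secondary pulse compared with the same well before compound.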

Chain of human ether-à-go-go-related gene (hERG) potassium channel (Q12809 whole entry, looked up): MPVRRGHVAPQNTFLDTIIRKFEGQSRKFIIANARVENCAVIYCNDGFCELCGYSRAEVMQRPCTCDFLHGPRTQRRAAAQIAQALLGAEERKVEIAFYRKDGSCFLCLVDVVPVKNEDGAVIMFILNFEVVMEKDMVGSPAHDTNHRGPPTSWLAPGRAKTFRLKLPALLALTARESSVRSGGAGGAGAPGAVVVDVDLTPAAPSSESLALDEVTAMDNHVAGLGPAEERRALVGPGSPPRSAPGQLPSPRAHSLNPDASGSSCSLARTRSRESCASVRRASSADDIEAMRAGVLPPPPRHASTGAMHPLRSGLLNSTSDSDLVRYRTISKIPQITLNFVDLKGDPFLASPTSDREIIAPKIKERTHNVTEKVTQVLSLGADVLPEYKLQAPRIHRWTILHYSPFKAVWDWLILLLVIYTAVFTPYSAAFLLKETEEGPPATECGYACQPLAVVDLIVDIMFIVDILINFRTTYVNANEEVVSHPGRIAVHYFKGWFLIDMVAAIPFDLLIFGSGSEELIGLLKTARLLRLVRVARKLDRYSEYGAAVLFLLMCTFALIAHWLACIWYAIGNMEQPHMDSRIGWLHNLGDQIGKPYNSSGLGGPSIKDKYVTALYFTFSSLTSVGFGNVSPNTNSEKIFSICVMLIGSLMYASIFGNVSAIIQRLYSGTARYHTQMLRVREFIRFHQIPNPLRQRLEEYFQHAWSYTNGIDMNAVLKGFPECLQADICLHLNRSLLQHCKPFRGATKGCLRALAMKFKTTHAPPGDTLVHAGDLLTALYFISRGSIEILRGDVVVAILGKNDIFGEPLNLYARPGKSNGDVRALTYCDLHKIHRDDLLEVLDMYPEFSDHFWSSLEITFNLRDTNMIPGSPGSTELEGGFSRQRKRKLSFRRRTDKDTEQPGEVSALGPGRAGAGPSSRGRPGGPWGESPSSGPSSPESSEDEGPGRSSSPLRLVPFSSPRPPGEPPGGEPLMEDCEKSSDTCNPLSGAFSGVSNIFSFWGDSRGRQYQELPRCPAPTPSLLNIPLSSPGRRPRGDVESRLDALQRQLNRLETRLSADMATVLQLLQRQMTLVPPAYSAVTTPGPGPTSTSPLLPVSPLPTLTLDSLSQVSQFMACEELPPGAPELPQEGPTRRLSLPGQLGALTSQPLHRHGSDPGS

The assay has as its target human ether-à-go-go-related gene (hERG) potassium channel (human, UniProt Q12809). The assay can be described thus: primary screen, population patch clamp on CHO cells stably expressing hERG; higher = less effect of the substance.
For `COc1ccccc1-c1nnc(SCC(=O)NC2CCCCC2)o1`, the “hERG current change (%, negative = inhibition) at 10uM” value came out at -27.4%.
The result for `COc1ccc(Cn2c(O)c(C=NCCN3CCOCC3)c(=O)[nH]c2=O)cc1` reads -14.4%; that for `Cc1nn(-c2ccccc2)cc1/C=N/O`, 0.476%.
The result for `Nc1c2c(nc3sc4c(c13)CCCCC4)CCCCC2` reads -25.9%.
As for `NC(=O)CC1C(=O)N(c2ccc(Cl)cc2)C(=S)N1NC(=O)c1cccc(F)c1` (stereo not drawn), the “hERG current change (%, negative = inhibition) at 10uM” value is 15.3%.
`O=C(NCC(=O)N1CCN(C(c2ccccc2)c2ccccc2)CC1)c1ccc(Br)o1`: the “hERG current change (%, negative = inhibition) at 10uM” value amounted to 8.38%.
The result for `COc1ccc(S(=O)(=O)N2CCN(CC(=O)Nc3cc(Cl)ccc3Cl)CC2)cc1` reads -7.44%; that for `CS(=O)(=O)Nc1cccc(C2=NN(C(=O)c3ccco3)C(c3ccco3)C2)c1` (stereo not drawn), -2.88%.
Regarding `CC1CC(C)CN(CCCNC(=O)CN2C(=O)c3cccnc3Oc3ccc(Cl)cc32)C1` (stereo not drawn), the “hERG current change (%, negative = inhibition) at 10uM” value is -30.7%.
In the case of `O=S(=O)(Cc1ccccc1)N1CCN(C/C=C/c2ccccc2)CC1`, the “hERG current change (%, negative = inhibition) at 10uM” value is reported as -5.88%.
The same measure for `COc1ccc(/C=N/NC(=O)c2ccccc2[N+](=O)[O-])cc1CN1CCc2cc(OC)c(OC)cc2C1C` (stereo not drawn): -63.9%; for `O=C(NC1CCCCCC1)C1CCN(S(=O)(=O)c2ccc(F)cc2)CC1`: 0.579%; for `O=[N+]([O-])c1ccc(NCCO)c2ncccc12`: 2.11%.
The same measure for `COc1cc2c(cc1OC)C(C1C(=O)CCCC1=O)N(C(=O)CCl)CC2` (stereo not drawn): 14.1%.
As to `O=C(CCN1CCOCC1)N1CCCC(Nc2ccc(F)cc2)C1` (stereo not drawn), the “hERG current change (%, negative = inhibition) at 10uM” value is reported as 13.7%.
The same measure for `Cc1ccc(CN2CCN(Cc3ccc4cccc(F)c4n3)CC2CCO)cc1` (stereo not drawn): -68.6%; for `C=CCn1c(-c2cccc(OC)c2OC)n[nH]c1=S`: -24.3%.
The result for `Cn1c(=O)c2c(nc(CN3CCc4ccccc4C3)n2Cc2ccc(F)cc2)n(C)c1=O` reads -26.5%; that for `CN(Cc1cccnc1)C(=O)CNC(=O)c1ccc(Cl)cc1Cl`, -17.2%.
The result for `Cc1ccccc1S(=O)(=O)Cc1ccc(C(=O)NCCN(Cc2ccccc2)C(C)C)o1` reads -55.6%; that for `O=[N+]([O-])c1cc2c(cc1[N+](=O)[O-])OCCOCCOCCOCCO2`, -59.3%; that for `COc1ccc(-c2noc3c2-c2nc(-c4ccc(Cl)cc4)sc2CC3)cc1`, 9.5%.
As to `CCCCCc1cc(=O)oc2c(C(CCN3CCCC(C)C3)c3ccc(OC)cc3)c(OC)cc(OC)c12` (stereo not drawn), the “hERG current change (%, negative = inhibition) at 10uM” value is -27.8%.
The result for `CCOC(=O)C1CCN(C/C=C/c2ccccc2[N+](=O)[O-])CC1` reads -70.2%.
The result for `COc1cccc(/C=C(\CC(=O)O)c2nc3ccccc3s2)c1` reads 11.6%.
Consider `CCOC(=O)N1CCN(S(=O)(=O)c2ccc(C(=O)N(CCN(C)C)c3nc4c(C)cccc4s3)cc2)CC1.Cl`, for which the “hERG current change (%, negative = inhibition) at 10uM” value was -37.5%.
On to `O=C(CSc1ccccc1)NC(=O)NCc1ccccc1`, for which the “hERG current change (%, negative = inhibition) at 10uM” value was 5.87%.
The same measure for `CC(NC(=O)Cc1ccccc1F)c1ccc(F)cc1` (stereo not drawn): 6.9%; for `COC(=O)c1sccc1-n1cccc1C(=O)N1CCOCC1`: -44.5%; for `CCCCc1cc(=O)oc2cc(OCC(=O)NCCN3CCOCC3)c(Cl)cc12`: 1.96%.
In the case of `C/C(=N/NC(=O)C(O)(c1ccccc1)c1ccccc1)c1ccc([N+](=O)[O-])o1`, the “hERG current change (%, negative = inhibition) at 10uM” value is listed as -71.6%.
The result for `COc1ccc(CN(CCNC(=O)CCCCC(=O)NCCN(Cc2ccc(OC)cc2)C(C)C)C(C)C)cc1.Cl` reads -5.63%.
In the case of `O=C(CN1CCCCC1)N1N=C(c2cccs2)CC1c1cccs1` (stereo not drawn), the “hERG current change (%, negative = inhibition) at 10uM” value is on record as -58.7%.
For `CC1Cc2ccccc2N1C(=O)COC(=O)c1ccc(Br)o1` (stereo not drawn), the “hERG current change (%, negative = inhibition) at 10uM” value is 8.05%.
The result for `CCC1CCCCN1c1nc2c(C=O)c(C)nn2c2ccccc12` (stereo not drawn) reads -12%; that for `Cc1occc1C(=O)N1CCN(S(C)(=O)=O)CC1`, 7.58%.
`CCCn1cc(CN2CCC(Cc3cccc(F)c3)(C(=O)OCC)CC2)c(C)n1`: the “hERG current change (%, negative = inhibition) at 10uM” value is recorded as -67.2%.
The result for `CCOc1ccc(N(CC(=O)NCCSCc2ccc(Cl)cc2)S(C)(=O)=O)cc1` reads 4.71%; that for `COc1ccc(N(CC(=O)NC2CCCCC2)C(=O)c2ccc(C)s2)c(OC)c1`, -18.1%.
As to `CCOC(=O)C1(CC2CC2)CCN(Cc2cnc(N(C)C)s2)CC1`, the “hERG current change (%, negative = inhibition) at 10uM” value is listed as -22.1%.
The same measure for `CCOC(=O)c1c(-c2ccc(C)s2)csc1N`: 7.8%; for `CC(C)CNC(=O)/C=C/C=C/CCCC/C=C/c1ccc2c(c1)OCO2`: 20.7%.
